Values joined by “and” are separate entries in the source; they are usually repeats but may differ in a detail not shown here. Equal values may be shown once. Records with an inconclusive call do not appear. A structure can be active in one record and inactive in another. Active and inactive are the calls of the source. Unless noted, calls come from the whole dose curve; as a rule, active = well fitted curve in the direction sought with a large enough effect in the repeat runs; inconclusive = weak or mixed curves; inactive = no such curve, though single readings can be large; an effect the other way counts as inactive or inconclusive.
Key:
[1] = qHTS assay to identify aromatase inhibitors - cell viability counter screen (AID 743084);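 note: cells stimulated with testosterone during compound exposure; nearly all actives have a fitted effect of over 55% in size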; note: potency is the fitted concentration of half-maximal effect
[2] = molecular target: Aryl hydrocarbon receptor (Homo sapiens) (UniProt P35869); assay: qHTS assay to identify small molecule that activate the aryl hydrocarbon receptor (AhR) signaling pathway (AID 743085); note: nearly all actives have a fitted effect of over 15% in size; note: potency is the fitted concentration of half-maximal effect;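 for activation: HG2L7.5c1 human HepG2 liver cells with stably integrated DRE-driven firefly reporter; series mostly up to about 70 µM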
Aryl hydrocarbon receptor (Homo sapiens), sequence (P35869 whole entry, looked up): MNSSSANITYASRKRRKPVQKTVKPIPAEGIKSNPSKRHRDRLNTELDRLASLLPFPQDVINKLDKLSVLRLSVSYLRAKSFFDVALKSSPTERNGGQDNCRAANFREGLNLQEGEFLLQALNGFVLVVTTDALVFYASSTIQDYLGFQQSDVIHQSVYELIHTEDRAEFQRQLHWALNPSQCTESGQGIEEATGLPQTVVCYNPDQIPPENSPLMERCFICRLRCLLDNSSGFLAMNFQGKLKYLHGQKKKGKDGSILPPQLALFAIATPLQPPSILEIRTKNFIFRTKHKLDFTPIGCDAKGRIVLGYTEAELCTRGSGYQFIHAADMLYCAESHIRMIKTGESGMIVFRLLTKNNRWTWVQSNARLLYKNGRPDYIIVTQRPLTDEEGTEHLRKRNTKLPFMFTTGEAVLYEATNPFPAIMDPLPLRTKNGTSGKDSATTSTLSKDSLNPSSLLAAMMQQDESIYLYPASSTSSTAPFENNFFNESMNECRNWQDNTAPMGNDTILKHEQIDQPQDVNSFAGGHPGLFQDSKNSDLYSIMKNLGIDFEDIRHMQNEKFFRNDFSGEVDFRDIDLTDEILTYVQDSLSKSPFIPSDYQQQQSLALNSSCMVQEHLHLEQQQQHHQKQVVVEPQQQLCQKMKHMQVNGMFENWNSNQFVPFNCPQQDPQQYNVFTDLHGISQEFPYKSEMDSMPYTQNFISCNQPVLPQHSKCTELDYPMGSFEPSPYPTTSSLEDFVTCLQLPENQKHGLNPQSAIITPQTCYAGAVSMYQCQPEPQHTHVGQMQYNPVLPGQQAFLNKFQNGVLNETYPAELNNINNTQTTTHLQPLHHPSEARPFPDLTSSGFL
Method in brief: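 A multiplexed format paired cell viability (CellTiter-Fluor fluorescence) with AhR-dependent luciferase output (ONE-Glo luminescence) in the same wells of HepG2 DRE-luc cells after 24 h compound exposure at 37C.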

[3] = qHTS assay to identify small molecule that activate the aryl hydrocarbon receptor (AhR) signaling pathway - cell viability counter screen (AID 743086); note: nearly all actives have a fitted effect of over 45% in size; note: potency is the fitted concentration of half-maximal effect
Method in brief: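 HepG2-AhR-luc (HG2L7.5c1) cells, 4000/well, were preincubated 5 h at 37C, exposed to compound in qHTS format for 24 hr at 37C, then given CellTiter-Fluor for 30 min; viability was read as fluorescence in the reporter wells.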

[4] = molecular target: Peroxisome proliferator-activated receptor gamma (Homo sapiens) (UniProt P37231); assay: qHTS assay to identify small molecule agonists of the peroxisome proliferator-activated receptor gamma (PPARg) signaling pathway (AID 743094; active = well fitted activation curve with a large enough effect in the signal ratio in the repeat runs, not every such curve was filed as active; the % refers to the signal ratio)
Peroxisome proliferator-activated receptor gamma (Homo sapiens), sequence (P37231 whole entry, looked up): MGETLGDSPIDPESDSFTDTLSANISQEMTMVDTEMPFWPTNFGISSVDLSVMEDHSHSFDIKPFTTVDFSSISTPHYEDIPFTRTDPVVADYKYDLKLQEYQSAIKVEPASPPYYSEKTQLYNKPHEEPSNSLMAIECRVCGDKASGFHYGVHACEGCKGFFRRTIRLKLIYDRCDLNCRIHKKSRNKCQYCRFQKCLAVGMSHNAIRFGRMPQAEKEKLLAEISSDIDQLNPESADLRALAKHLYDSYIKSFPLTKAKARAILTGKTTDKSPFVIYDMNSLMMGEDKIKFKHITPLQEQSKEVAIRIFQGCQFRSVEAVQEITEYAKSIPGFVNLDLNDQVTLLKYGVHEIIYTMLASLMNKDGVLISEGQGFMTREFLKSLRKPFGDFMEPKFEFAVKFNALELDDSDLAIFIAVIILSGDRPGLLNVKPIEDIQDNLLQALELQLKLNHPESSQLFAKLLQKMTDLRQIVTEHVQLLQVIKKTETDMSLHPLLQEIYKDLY
Method in brief: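 Compounds dissolved in DMSO were added to PPARg UAS-bla HEK293H cells for 17 h at 37C, and reporter expression was quantified by fluorescence intensity after 1 h with LiveBLAzer B/G FRET substrate.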

[5] = molecular target: Peroxisome proliferator-activated receptor gamma (Homo sapiens) (UniProt P37231); assay: qHTS assay to identify small molecule antagonists of the peroxisome proliferator-activated receptor gamma (PPARg) signaling pathway (AID 743191; calls by dose curve; note: series mostly up to about 63 µM; nearly all actives have a fitted effect of over 30% in size)
Method in brief: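 GeneBLAzer PPARg UAS-bla HEK293H cells carrying a UAS-driven beta-lactamase reporter were plated at 3000 cells/well, preincubated 5 h at 37C, then given compound for 17 h at 37C; LiveBLAzer B/G FRET substrate was read after 1 h at room temperature.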

[6] = qHTS assay to identify small molecule antagonists of the peroxisome proliferator-activated receptor gamma (PPARg) signaling pathway - cell viability counter screen (AID 743194); note: nearly all actives have a fitted effect of over 55% in size
Method in brief: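 PPARg-UAS-bla HEK293H cells were plated, rested 5 h at 37 C, then treated with compounds plus rosiglitazone (50 nM final) for 17 h at 37 C; viability was then read by CellTiter-Glo luminescence after 30 min at room temperature.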

[7] = qHTS assay for small molecule agonists of the antioxidant response element (ARE) signaling pathway (AID 743202; active = well fitted activation curve with a large enough effect in the signal ratio in the repeat runs, not every such curve was filed as active; the % refers to the signal ratio; note: potency is the fitted concentration of half-maximal effect)
Method in brief: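 Read-out: LiveBLAzer B/G FRET substrate fluorescence after 2 h at room temperature, following 16 h compound treatment at 37 C of HepG2 cells carrying an ARE-driven beta-lactamase reporter.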

[8] = qHTS assay for small molecule agonists of the antioxidant response element (ARE) signaling pathway - cell viability counter screen (AID 743203; calls by dose curve; note: nearly all actives have a fitted effect of over 55% in size)
Method in brief: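 Following 16 hrs of compound treatment at 37C, HepG2 cells with an ARE-controlled beta-lactamase gene were lysed with CellTiter-Glo. Luminescence was read after 30 min at room temperature.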

[9] = qHTS assay for small molecule activators of the heat shock response signaling pathway - cell viability counter screen (AID 743209); note: nearly all actives have a fitted effect of over 50% in size
Method in brief: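 Readout: CellTiter-Glo luminescence, 30 min at room temperature. System: HSE-bla HeLa cells, 1500/well, plated overnight. Treatment: compounds in DMSO, 5 h at 37 C.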

[10] = qHTS assay for small molecule activators of the heat shock response signaling pathway (AID 743210; active = well fitted activation curve with a large enough effect in the signal ratio in the repeat runs, with a control signal flat, not every such curve was filed as active; the % refers to the signal ratio; note: series mostly up to about 63 µM)
Method in brief: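 HSE-bla HeLa cells (beta-lactamase reporter under heat shock response elements) were exposed to compounds for 5 h at 37 C, then loaded with LiveBLAzer B/G FRET substrate for 2.5 h at room temperature before fluorescence reading.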

[11] = qHTS assay to identify small molecule agonists of the peroxisome proliferator-activated receptor delta (PPARd) signaling pathway - cell viability counter screen (AID 743211); note: nearly all actives have a fitted effect of over 55% in size
Method in brief: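 Tox21 library compounds, delivered in DMSO, were incubated 17 h with PPARd-bla HEK293H cells; cytotoxicity was taken from CellTiter-Glo luminescence read 30 min after reagent addition.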

[12] = molecular target: Peroxisome proliferator-activated receptor delta (Homo sapiens) (UniProt Q03181); assay: qHTS assay to identify small molecule agonists of the peroxisome proliferator-activated receptor delta (PPARd) signaling pathway (AID 743212; calls by dose curve)
Peroxisome proliferator-activated receptor delta (Homo sapiens), sequence (Q03181 whole entry, looked up): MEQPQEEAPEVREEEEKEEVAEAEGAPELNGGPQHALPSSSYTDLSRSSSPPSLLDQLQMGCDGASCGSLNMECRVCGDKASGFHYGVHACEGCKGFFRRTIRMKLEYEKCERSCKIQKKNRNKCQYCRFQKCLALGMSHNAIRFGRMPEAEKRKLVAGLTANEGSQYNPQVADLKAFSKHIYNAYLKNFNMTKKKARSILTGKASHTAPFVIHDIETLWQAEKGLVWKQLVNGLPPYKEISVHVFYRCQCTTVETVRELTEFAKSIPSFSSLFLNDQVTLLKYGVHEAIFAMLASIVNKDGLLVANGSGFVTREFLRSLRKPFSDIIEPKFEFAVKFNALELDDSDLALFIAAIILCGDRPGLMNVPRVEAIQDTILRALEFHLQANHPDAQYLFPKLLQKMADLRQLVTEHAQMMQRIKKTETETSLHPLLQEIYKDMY
Method in brief: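 GeneBLAzer PPARd UAS-bla HEK293H cells (beta-lactamase reporter under UAS control), plated and rested 5 h at 37 C, then exposed to compounds in DMSO at 37 C; LiveBLAzer B/G FRET substrate added, 2 h room temperature, fluorescence read.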

[13] = qHTS assay to identify small molecule antagonists of the peroxisome proliferator-activated receptor delta (PPARd) signaling pathway - cell viability counter screen (AID 743213); note: nearly all actives have a fitted effect of over 50% in size
Method in brief: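 Cytotoxicity counter screen: CellTiter-Glo luminescence read 30 min after addition, in the same wells as the reporter assay. There, PPARd UAS-bla HEK293H cells (3000/well) were treated 17 h at 37 C with compound and 300 nM L165041.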

[14] = molecular target: Peroxisome proliferator-activated receptor delta (Homo sapiens) (UniProt Q03181); assay: qHTS assay to identify small molecule antagonists of the peroxisome proliferator-activated receptor delta (PPARd) signaling pathway (AID 743215; active = well fitted inhibition curve with a large enough effect in the signal ratio in the repeat runs, not every such curve was filed as active; the % refers to the signal ratio;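 note: cells stimulated with agonist L165041 at 300 nM final during compound exposure; series mostly up to about 62 µM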)
Method in brief: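 HEK293H UAS-bla, PPARd; agonist L165041 300 nM final with cpd in DMSO; 37 C 17 h; FRET substrate, RT 2 h; fluorescence intensity.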

[15] = qHTS assay to identify small molecule agonists of the farnesoid-X-receptor (FXR) signaling pathway - cell viability counter screen (AID 743218); note: nearly all actives have a fitted effect of over 45% in size
Method in brief: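 Parallel cytotoxicity test: compound-treated (16 h, 37 C) HEK 293T FXR-bla reporter cells were lysed with CellTiter-Glo and luminescence recorded.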

[16] = molecular target: Vitamin D3 receptor (Homo sapiens) (UniProt P11473); assay: qHTS assay to identify small molecule agonists of the vitamin D receptor (VDR) signaling pathway (AID 743222; calls by dose curve)
Vitamin D3 receptor (Homo sapiens), sequence (P11473 whole entry, looked up): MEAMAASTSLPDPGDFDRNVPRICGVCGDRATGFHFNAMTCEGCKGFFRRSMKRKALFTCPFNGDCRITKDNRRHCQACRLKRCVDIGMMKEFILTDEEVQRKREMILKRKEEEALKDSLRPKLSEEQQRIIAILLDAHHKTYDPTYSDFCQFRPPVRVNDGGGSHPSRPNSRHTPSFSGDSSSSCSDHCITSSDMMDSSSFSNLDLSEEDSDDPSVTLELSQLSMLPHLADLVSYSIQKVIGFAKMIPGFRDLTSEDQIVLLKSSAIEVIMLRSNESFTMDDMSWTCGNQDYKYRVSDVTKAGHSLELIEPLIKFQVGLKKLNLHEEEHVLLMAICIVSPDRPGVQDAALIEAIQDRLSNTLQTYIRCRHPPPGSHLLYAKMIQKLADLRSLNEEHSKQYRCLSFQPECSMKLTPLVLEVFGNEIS
Method in brief: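 In VDR-bla cells, compound-induced beta-lactamase expression is quantified by FRET substrate fluorescence. Treatment lasts 16 h at 37C; substrate develops 2 h at room temperature.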

[17] = molecular target: Vitamin D3 receptor (Homo sapiens) (UniProt P11473); assay: qHTS assay to identify small molecule antagonists of the vitamin D receptor (VDR) signaling pathway (AID 743223; active = well fitted inhibition curve with a large enough effect in the signal ratio in the repeat runs, not every such curve was filed as active; the % refers to the signal ratio)
Method in brief: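 Quantitative HTS in VDR-bla reporter cells stimulated with 1alpha,25-dihydroxyvitamin D3, 3 nM final. Compound exposure 16 h, 37C, 5% CO2. Read-out: beta-lactamase FRET substrate fluorescence, 2 h RT.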

[18] = qHTS assay to identify small molecule antagonists of the farnesoid-X-receptor (FXR) signaling pathway - cell viability counter screen (AID 743221; active = well fitted cell-killing curve with a large enough effect in the repeat runs, not every such curve was filed as active; note: nearly all actives have a fitted effect of over 50% in size)
Method in brief: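 Cytotoxicity is taken from ATP luminescence (CellTiter-Glo, 30 min, room temperature) in FXR-bla HEK 293T cells previously incubated 16 h at 37 C with compound and chenodeoxycholic acid at 50 uM final.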

[19] = molecular target: Bile acid receptor (Homo sapiens) (UniProt Q96RI1); assay: qHTS assay to identify small molecule antagonists of the farnesoid-X-receptor (FXR) signaling pathway (AID 743217; active = well fitted inhibition curve with a large enough effect in the signal ratio in the repeat runs, not every such curve was filed as active; the % refers to the signal ratio)
Bile acid receptor (Homo sapiens), sequence (Q96RI1 whole entry, looked up): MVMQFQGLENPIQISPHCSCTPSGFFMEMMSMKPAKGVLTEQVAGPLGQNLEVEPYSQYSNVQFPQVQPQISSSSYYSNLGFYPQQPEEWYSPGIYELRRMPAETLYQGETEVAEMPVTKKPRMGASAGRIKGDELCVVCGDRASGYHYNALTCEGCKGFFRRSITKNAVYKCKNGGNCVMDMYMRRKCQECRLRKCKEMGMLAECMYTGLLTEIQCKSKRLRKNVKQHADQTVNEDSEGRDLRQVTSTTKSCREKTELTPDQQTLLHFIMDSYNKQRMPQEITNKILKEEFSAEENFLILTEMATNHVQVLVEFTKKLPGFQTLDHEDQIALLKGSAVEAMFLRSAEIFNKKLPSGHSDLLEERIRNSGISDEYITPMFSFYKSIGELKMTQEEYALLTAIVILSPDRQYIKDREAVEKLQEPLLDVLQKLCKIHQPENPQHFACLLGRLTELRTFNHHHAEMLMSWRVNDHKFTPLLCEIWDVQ
Method in brief: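 GeneBLAzer FXR-UAS-bla HEK 293T, CDCA-stimulated (50 uM final). Compound treatment 16 h, 37 °C. Detection: beta-lactamase cleavage of B/G FRET substrate, fluorescence.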

[20] = molecular target: Bile acid receptor (Homo sapiens) (UniProt Q96RI1); assay: qHTS assay to identify small molecule agonists of the farnesoid-X-receptor (FXR) signaling pathway (AID 743220; active = well fitted activation curve with a large enough effect in the signal ratio in the repeat runs, not every such curve was filed as active; the % refers to the signal ratio)
Method in brief: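 Beta-lactamase reporter under UAS control in GeneBLAzer FXR HEK 293T cells (5000/well) measured with LiveBLAzer FRET substrate after 2 h at room temperature. Compound exposure lasted 16 h at 37C.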

Measured: Potency

CS(=O)(=O)OCCCCOS(C)(=O)=O
not listed: [18] | [19] | [20]
inactive: all other assays above

CCCc1cc(=O)[nH]c(=S)[nH]1
not listed: [16] | [17] | [19] | [20]
inactive: all other assays above

O=c1[nH]cc(F)c(=O)[nH]1
not listed: [18]
inactive: all other assays above

CCCCCCCC(=O)OCC(COC(=O)CCCCCCC)OC(=O)CCCCCCC
inactive: all assays above

CC1(C)O[C@@H]2C[C@H]3[C@@H]4CCC5=CC(=O)C=C[C@]5(C)[C@@]4(F)[C@@H](O)C[C@]3(C)[C@]2(C(=O)CO)O1
not listed: [10] | [18]
inactive: all other assays above

NS(=O)(=O)c1cc2c(cc1Cl)NCNS2(=O)=O
not listed: [12] | [14]
inactive: all other assays above

Cc1cccc(C)c1
not listed: [19] | [20]
inactive: all other assays above

CCCCNC(=O)NS(=O)(=O)c1ccc(C)cc1
inactive: all assays above

O=S1(=O)OC(c2ccc(O)cc2)(c2ccc(O)cc2)c2ccccc21
active: [1] 27.3 µM | [3] 24.3 µM
not listed: [18] | [19] | [20]
inactive: all other assays above

CN(N=O)C(=O)N[C@@H]1[C@@H](O)[C@H](O)[C@@H](CO)O[C@@H]1O
not listed: [18]
inactive: all other assays above

CCCCC1(COC(=O)CCC(=O)O)C(=O)N(c2ccccc2)N(c2ccccc2)C1=O
not listed: [19] | [20]
inactive: all other assays above

Cc1cn([C@H]2C=C[C@@H](CO)O2)c(=O)[nH]c1=O
not listed: [18]
inactive: all other assays above

Cc1ncc([N+](=O)[O-])n1CCO
not listed: [16] | [17] | [19] | [20]
inactive: all other assays above

Nc1c2c(nc3ccccc13)CCCC2
active: [2] 4.86 µM and 61.1 µM
not listed: [12] | [14] | [16] | [17] | [19] | [20]
inactive: all other assays above

NC(CO)(CO)CO
not listed: [12] | [14] | [18] | [19] | [20]
inactive: all other assays above

CC12CCC(CC1)C(C)(C)O2
not listed: [18]
inactive: all other assays above

NS(=O)(=O)O
not listed: [19] | [20]
inactive: all other assays above

Cc1cc(C)nc(NS(=O)(=O)c2ccc(N)cc2)n1
not listed: [16] | [17] | [18]
inactive: all other assays above

NC(=O)c1cccnc1
inactive: all assays above

CN(C)CCOC(C)(c1ccccc1)c1ccccn1 (stereo not given)
not listed: [18]
inactive: all other assays above

O=C1NC(=O)C(c2ccccc2)(c2ccccc2)N1
not listed: [16] | [17] | [18] | [19] | [20]
inactive: all other assays above

F[B-](F)(F)F
inactive and 27.6 µM (active): [7]
not listed: [12] | [14] | [19] | [20]
inactive: all other assays above

CC(C)C(=O)Nc1ccc([N+](=O)[O-])c(C(F)(F)F)c1
active: [7] 19.3 µM and 23.7 µM
not listed: [12] | [14] | [16] | [17] | [18]
inactive: all other assays above

NC1CCCCC1
30.8 µM (active) and inactive: [2]
not listed: [19] | [20]
inactive: all other assays above

O=c1[nH]cnc2c1ncn2[C@H]1CC[C@@H](CO)O1
not listed: [10] | [16] | [17] | [18] | [19] | [20]
inactive: all other assays above

CC1(C)S[C@@H]2[C@H](NC(=O)[C@H](N)c3ccccc3)C(=O)N2[C@H]1C(=O)O
not listed: [10] | [12] | [14] | [16] | [17] | [18] | [19] | [20]
inactive: all other assays above

O=C(O)CC(O)C(=O)O (stereo not given)
not listed: [12] | [14] | [19] | [20]
inactive: all other assays above

CCOc1ccc(NC(C)=O)cc1
not listed: [12] | [14] | [18]
inactive: all other assays above

From PubChem BioAssay (Tox21)
